TGFb inhibitor – qHTS for Inhibitors of TGF-b | AID 588855, 2011 | Potency, µM (doses to about 46.1 µM), hits mostly inhibitors | 1.2% of 410,000 active | HepG2 CAGA-GFP TGF-b/SMAD3 reporter, GFP fluorescence, 18 h; TGF-beta stimulated, 500 pg/mL final; also: nearly all actives have a fitted effect of over 65% in size
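Read-out: total well GFP (ex488/em500-530) summed from mean per-cell fluorescence. Cells: HEPG2 CAGA-GFP, 1% FBS DMEM, 18 h at 37 degrees C with 500 pg/mL final TGF-beta. Unstimulated wells served as the full-inhibition control; stimulated DMSO wells = 0%.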
ATXN2 expr inh – Primary qHTS for Inhibitors of ATXN expression; Potency, µM (doses to about 57 µM), actives largely listed as inhibitors; 0.72% of 360,000 active; AID 1745845, 2022; HEK-293 ATXN2-luciferase reporter, luminescence, 24 h; also: nearly all actives have a fitted effect of over 55% in size
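ATXN2-luciferase reporter cells (luciferase flanked by upstream and downstream ATXN2 gene portions) were treated 24 h at 37 °C with compounds at up to 57 uM. SteadyGlo luminescence gave expression; GF-AFC fluorescence gave viability.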
HepG2 tox – qHTS for Inhibitors of TGF-b: Cytotox Counterscreen | HepG2 CAGA-GFP viability, ATP luminescence, 18 h | Potency, µM (highest dose often 46.1 µM), most hits filed as cytotoxic | 0.76% of 410,000 active | AID 588856, 2011
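HepG2 CAGA-GFP cells (1000/well, DMEM with 1% FBS) received compound, then TGF-beta at 500 pg/mL final, and were incubated 18 hours at 37 degrees C. Viability was read by CellTiter-Glo luminescence. Media-only wells were set as complete cell-killing and DMSO as no toxicity.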
DT40 TDP1 CPT – qHTS for Inhibitors of human tyrosyl-DNA phosphodiesterase 1 (TDP1): qHTS in cells in presence of CPT; chicken DT40 Tdp1-/-;hTDP1 cells + 20 nM CPT, ATP luminescence, 48 h; Potency, µM (highest dose often 46.2 µM), usual class: inhibitors; 12% of 420,000 active; AID 686979, 2013; also: nearly all actives have a fitted effect of over 55% in size
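Chicken DT40 Tdp1-/- cells complemented with human TDP1, 400 cells/well, exposed to compounds plus 20 nM camptothecin for at least 48 h at 37 C; viability read as ATP content by CellTiter-Glo luminescence.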
ATXN viability – Viability Counterscreen for Primary qHTS for Inhibitors of ATXN expression. S2 cells (HEK-293 line with an ATXN2-luciferase reporter) viability, CellTiter-Fluor protease fluorescence, 24 h. Potency, µM (highest dose often 56.7 µM), actives largely listed as cytotoxic. 0.49% of 400,000 active; also: nearly all actives have a fitted effect of over 40% in size
DT40 TDP1 no CPT – qHTS for Inhibitors of human tyrosyl-DNA phosphodiesterase 1 (TDP1): qHTS in cells in absence of CPT; Potency, µM (titrated, usually from 46.2 µM), hits mostly inhibitors; DT40 Tdp1-/- hTDP1 cells, no CPT, ATP luminescence, 48 h; 15% of 420,000 active; AID 686978, 2013; also: nearly all actives have a fitted effect of over 55% in size
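DT40 Tdp1-/-;hTDP1 cells, no CPT (DMSO vehicle only), 400 cells/well; compounds pin-transferred; ≥48 hr, 37 °C; CellTiter-Glo 30 min RT dark, luminescence read.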
Large screens that a line does not name were inactive. An excerpt weighted towards active compounds, which were near 17% of everything screened. Calls follow the shape of the dose curve; as a rule, active = well fitted curve in the direction sought with a large enough effect; inconclusive = small, poorly fitted or top-dose-only effect, or another doubt; inactive = no such curve, though single readings can be large; an effect the other way counts as inactive or inconclusive.

COc1cc([N+](=O)[O-])ccc1-c1ccc(/C=C2\C(=O)ON=C2c2ccccc2)o1	DT40 TDP1 CPT 12µM, DT40 TDP1 no CPT 9.2µM (no result: ATXN2 expr inh)
CN(C)CCN(C)Cc1ccccc1Sc1cccc2ccccc12	TGFb inhibitor inconclusive, ATXN2 expr inh 25.1µM, DT40 TDP1 CPT 9.2µM, ATXN viability 20µM, DT40 TDP1 no CPT 8.2µM
COc1cccc(C(=O)Nc2ncc3c(n2)CC(c2ccc(OC)cc2OC)CC3=O)c1 (configuration not stated)	TGFb inhibitor inconclusive, DT40 TDP1 CPT 2.9µM, ATXN viability inconclusive, DT40 TDP1 no CPT 4.1µM
O=C(CSc1ccc(-c2cccs2)nn1)Nc1cccc(F)c1	TGFb inhibitor inconclusive, DT40 TDP1 CPT 15µM, DT40 TDP1 no CPT 23µM (no result: ATXN2 expr inh, ATXN viability)
Cc1nc2cc(NC(=O)N3CCN(c4ccccn4)CC3)ccc2o1	TGFb inhibitor inconclusive
COc1ccc2cc(C#N)c(N3CCN(Cc4nnnn4CCC(C)C)CC3)nc2c1	DT40 TDP1 CPT 20.6µM, DT40 TDP1 no CPT 18.4µM
CCOc1ccc(OCCC(=O)N(CC(C)C)c2c(N)n(Cc3ccccc3)c(=O)[nH]c2=O)cc1	none
CCCn1c(C(O)c2cccc(OC)c2)nc2ccccc21 (configuration not stated)	none
COc1ccc(NC(=O)c2ccc3c(c2)S(=O)(=O)c2ccccc2C3=O)cc1	none
CCOC(=O)C1(Cc2ccccc2C)CCCN(C(=O)c2cc(CC)nn2C)C1 (configuration not stated)	TGFb inhibitor inconclusive, DT40 TDP1 CPT inconclusive, DT40 TDP1 no CPT inconclusive
COc1ccc(Cl)cc1-c1cc(C(=O)NCc2cccs2)[nH]n1	DT40 TDP1 CPT 12µM, DT40 TDP1 no CPT inconclusive
CC(C)c1cccc(-c2csc(C(O)c3cccc(Cl)c3)n2)c1 (configuration not stated)	TGFb inhibitor inconclusive, DT40 TDP1 CPT 23µM, ATXN viability inconclusive, DT40 TDP1 no CPT 21µM
COc1ccc(C(=O)Nc2nnc(S(=O)(=O)N(C)Cc3ccccc3)s2)cc1	none (no result: ATXN2 expr inh)
COc1cc2c(cc1OC)C1=NC(=O)CN1C(SCc1ccccc1)=N2	TGFb inhibitor inconclusive, DT40 TDP1 CPT 18.4µM, DT40 TDP1 no CPT 9.2µM
CC(C)OC(=O)/C(=C/c1ccco1)c1ccccc1	none
Cc1ccc(C)c(C(=O)CSc2nc(-c3ccccc3)nc3c2CCCC3)c1	DT40 TDP1 CPT inconclusive, DT40 TDP1 no CPT inconclusive
CCOc1ccc(NC(=O)CN(C)C(=O)C2CC(=O)N(CCc3ccccc3)C2)cc1OCC (configuration not stated)	none
Cn1c(N)c(C(=O)COC(=O)C2(c3ccc(Cl)cc3)CCCC2)c(=O)n(C)c1=O	DT40 TDP1 CPT 15µM, DT40 TDP1 no CPT 12µM
COc1ccc(-c2onc(C)c2C)cc1S(=O)(=O)Nc1cc(Cl)ccc1C	DT40 TDP1 CPT 3.66µM, DT40 TDP1 no CPT 3.66µM (no result: ATXN2 expr inh, ATXN viability)
Cc1ccc(-c2csc(NC(=O)C3CC(=O)N(c4ccc5c(c4)OCCO5)C3)n2)o1 (configuration not stated)	TGFb inhibitor inconclusive, DT40 TDP1 CPT inconclusive, DT40 TDP1 no CPT inconclusive (no result: ATXN2 expr inh, ATXN viability)
O=c1c(Cl)cc(Cl)nn1-c1ccccc1	TGFb inhibitor inconclusive, ATXN2 expr inh inconclusive, HepG2 tox 17.8µM, DT40 TDP1 CPT 2.06µM, DT40 TDP1 no CPT 1.46µM (no result: ATXN viability)
O=C1[C@H]2[C@@H](c3ccc(C(F)(F)F)cc3)N[C@]3(CCCN(Cc4ccc(C(F)(F)F)cc4)C3=O)[C@H]2C(=O)N1Cc1ccccc1	DT40 TDP1 CPT 18µM, DT40 TDP1 no CPT 18µM
CCN(CC)CCN=C1CCCc2ccccc2N1	DT40 TDP1 no CPT inconclusive
O=[N+]([O-])c1ccc(/C=N/NC(=S)Nc2ccc(Cl)cc2Cl)s1	TGFb inhibitor inconclusive, DT40 TDP1 CPT 5.8µM, ATXN viability inconclusive, DT40 TDP1 no CPT 5.17µM (no result: ATXN2 expr inh)
CC1(C(=O)NS(=O)(=O)c2cccs2)CCN1C(=O)CC1CCCCC1 (configuration not stated)	none
CC(C)NC(=O)C1(C)CCN1C(=O)c1cccc(F)c1 (configuration not stated)	none
CCCCC1CCC(C(=O)N(CCCC)c2c(N)n(CCCC)c(=O)[nH]c2=O)CC1 (configuration not stated)	ATXN2 expr inh inconclusive, DT40 TDP1 CPT 12µM, DT40 TDP1 no CPT 21µM
O=C(c1ccc(S(=O)(=O)N2CCCC2)cc1)N1CCCCC1	none
O=C(c1cc([N+](=O)[O-])ccc1Cl)N1CCN(Cc2ccccc2)CC1	HepG2 tox 14.1µM
CCOC(=O)c1c(C)[nH]c(C)c1C(=O)CSc1nc2ccccc2n1CCC#N	none
CCn1cnc2sc(-c3ccccc3)cc2c1=O	none
COc1ccc2c(C)cc(=O)oc2c1	none
COc1ccccc1C(=O)NC(=O)COC(=O)CNC(=O)c1ccccc1F	none (no result: ATXN2 expr inh)
Fc1ccc(-c2noc3ncnc(NCc4cccc(Cl)c4)c23)cc1	DT40 TDP1 no CPT inconclusive
CC(C)(C)Cn1c(N)nc2ccc(-c3[nH]c(C(C)(C)C)nc3-c3ccc(F)cc3)nc21	ATXN2 expr inh 27µM (no result: TGFb inhibitor, HepG2 tox, DT40 TDP1 CPT, ATXN viability, DT40 TDP1 no CPT)
CCCCOC(=O)c1ccc(NC(=O)/C(C#N)=C/c2ccc(-c3ccccc3)o2)cc1	DT40 TDP1 CPT 16µM, DT40 TDP1 no CPT 16µM (no result: ATXN viability)
COc1ccc(C2/C(=C(/O)c3ccccc3)C(=O)C(=O)N2C)cc1OC (configuration not stated)	none (no result: ATXN2 expr inh)
O=C(NCc1ccccn1)c1cnn(-c2nccc(-c3cccs3)n2)c1C1CC1	none (no result: TGFb inhibitor, ATXN2 expr inh, HepG2 tox)
Cc1nnc(NC(=O)C2CCCN2S(=O)(=O)c2ccc(Cl)cc2)s1 (configuration not stated)	none
Cc1cnc(C)c(Nc2nc(C(N)Cc3ccc(Cl)cc3)cs2)n1 (configuration not stated)	TGFb inhibitor 17.8µM, ATXN2 expr inh inconclusive, DT40 TDP1 CPT 8.2µM, DT40 TDP1 no CPT 18.4µM

Assay outcomes from PubChem.
